# Measurements as given in PubChem BioAssay.
# Where “and” joins values, the source holds several entries; their conditions need not be identical. Identical values can stand only once. Calls of active or inactive are those of the source. Unless noted, how the calls were made is not given here.
# Tests used:
# [1] = polyglutamine-triggered caspase-3 activation inhibitors, cell-based (AID 1583); conditions: polyglutamine-induced caspase-3 activation, cell assay; stronger effect = higher value;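 tested at 10 µM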
# [2] = suppressors of polyQ aggregation in yeast, 75Q-TubU reporter (AID 1593); conditions: Yeast 75Q polyglutamine aggregation reporter
# [3] = circadian clock period modulators, cell-based, LOPAC library, luminescence reporter (AID 2774); conditions: circadian reporter cells, at 7 µM, actives lie on both sides;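 further: values are relative to mean of DMSO wells on each plate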
# [4] = Cy5 fluorescence quenching or enhancement artefacts, artefact control for HCV NS3 helicase inhibitor project, biochemical, LOPAC1280 (AID 687037); conditions: Cy5-DNA-NS3h complex fluorescence interference counterscreen
# [5] = stimulators of nuclear beta-catenin in C2C12, primary screen, imaging, WNT3A-conditioned medium, mouse C2C12, NPC library (AID 1117326; in the data active means nuclear beta-catenin stimulation mostly above about 4.2%, no sharp cut-off; inactive means mostly below about 10%); conditions: stronger effect = higher value
# [6] = stimulators of insulin release from INS-1E, primary screen, cell-based, 5 mM glucose, NPC library (AID 1117329;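 active means compound raises insulin release from rat beta cells at 5 mM glucose, no numeric limit stated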); conditions: rat INS-1E insulin secretion, at 10 µM, stronger effect = higher value
# [7] = growth inhibition of GSK3B-pretreated HCT116 cells – cell-based, CellTiter-Glo, 0.2 to 20 µM (AID 1117336;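 active means compounds lowering colon cancer cell viability after pretreatment blocking the GSK3B kinase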); conditions: HCT116 viability after GSK3B inhibitor, at 20 µM, stronger effect = higher value
# [8] = inhibition of endothelial tube formation, primary screen, imaging, VEGF stimulated, CD31 staining, tube area, NPC library (AID 1117340;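 active means compound that reduces growth-factor-driven endothelial tube area in a mixed cell culture, no cutoff stated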); conditions: VEGF-stimulated ADSC/ECFC co-culture, at 10 µM, stronger effect = higher value
# [9] = glucagon-like peptide 1 release enhancers, primary assay, NCI-H716 cell line, NPC library (AID 1117341;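 active means compound raises GLP1 secretion from the human gut endocrine cells, with no numeric limit stated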); conditions: NCI-H716 cells, at 10 µM, stronger effect = higher value
# [10] = HCT116 colon cancer cell growth inhibition, primary screen, CellTiter-Glo luminescence, NPC library (AID 1117342;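 active means compounds that lower survival of HCT116 colon cancer cells in the luminescence readout, no numeric limit stated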); conditions: at 20 µM (top of the series)
# [11] = CellTiter-Glo luminescent readout of SW480 viability loss, NPC library primary (AID 1117343;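 active means compounds that lower viability of the colon cancer cells in the luminescence readout, with no numeric limit stated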); conditions: CellTiter-Glo luminescence; at 20 µM (top of the series)
# [12] = decreased DLD-1 cellular survival, CellTiter-Glo luminescent readout, NPC compound collection, primary HTS (AID 1117346;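 active means compounds that lower survival of DLD-1 colon cancer cells in the luminescence readout, no cutoff given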); conditions: DLD-1 viability, CellTiter-Glo luminescence; at 20 µM (top of the series)
# [13] = biological target: 6-phosphogluconate dehydrogenase, decarboxylating (Homo sapiens) (UniProt P52209); test: 6PGD enzyme inhibitors, primary screen, biochemical, human, recombinant enzyme, NADPH absorbance (AID 1159550;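 active means at least 20% inhibition of 6-phosphogluconate dehydrogenase activity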); conditions: recombinant 6PGD, NADPH absorbance 341 nm; at 10 µM; stronger effect = higher value
# [14] = differential killing of epithelial or mesenchymal cells, primary screen, imaging, PC-3E GFP, TEM4-18 mCherry, co-culture (AID 1345086;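 active means compounds killing one labelled cell type while sparing the other, by normalised counts and ratio limits, not self-fluorescent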;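 on all read-outs here: cells exposed to compound for 72 h before imaging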;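 on red/green cell ratio (normalised): normalised mesenchymal count divided by normalised epithelial count so high means epithelial killing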); conditions: imaging cell counts, at 1 µM; for red/green cell ratio (normalised): actives lie on both sides
# [15] = test system: Aerobactin synthetase IucA (Klebsiella pneumoniae hvKP1); test: Biochemical IucA enzyme inhibition primary screen of the Spectrum library (AID 1346200); conditions: malachite green pyrophosphate, A620, at 8 µM, stronger effect = lower value;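 further: 100% = wells without compound and 0% = wells lacking enzyme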
# [16] = survival rescue of mitochondrial mutant cells in low glucose, primary screen, MELAS cybrids, Rieske KO mouse fibroblasts, CellTiter-Glo (AID 1508586;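 active means mean z-score across replicates of 1.96 or higher in either the MELAS or the Rieske mutant cell line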;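 further: z relative to plate mean and SD of compound and empty wells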)
# [17] = biological target: NAD(+) hydrolase SARM1 (Homo sapiens) (UniProt Q6SZW1); test: SARM1 TIR NADase inhibitors, cell lysate, NAD-Glo luminescence (AID 1508614;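 active means compound whose remaining NAD level is above about 45 nM, limit read from the data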); conditions: SAM-TIR HEK293T lysate NADase, at 1 µM, stronger effect = higher value
# [18] = viability rescue of complex I mutant cybrids, primary screen, cell-based, galactose medium, ATP luminescence (AID 1645843;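 active means z-score of at least 1.8 in each of two replicates, scored against plate mean and spread of sample wells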;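 further: positive z means more ATP and so rescue of galactose-driven cybrid death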); conditions: complex I mutant cybrid cells, 72 h, stronger effect = higher value
# [19] = sensitizers of A549 cells to miR-34 induction, primary screen, imaging, A549 dox-inducible miR-34, nuclei and caspase counts (AID 1347080;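 active means compounds whose cell count with miR-34 switched on is under 0.7 times the count with it off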); conditions: A549 miR-34 inducible, Hoechst nuclei count, 48 h
# [20] = biological target: Mitogen-activated protein kinase 7 (Homo sapiens) (UniProt Q13164); test: ERK5 transactivation activators in reporter cells, primary screen, cell-based, HTS (AID 1508626;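 active means luciferase signal above three times the same-plate solvent-only control wells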;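 further: luciferase driven by Gal4-ERK5 fusion binding five Gal4 sites before minimal TATA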); conditions: HeLa Gal4-ERK5 transactivation, 18 h, at 5 µM, stronger effect = higher value
# [21] = measured here: epithelial PC-3E GFP cell survival
# [22] = measured here: mesenchymal TEM4-18 mCherry cell survival
# [23] = MELAS cybrid survival, CellTiter-Glo 48 h, stronger effect = higher value
# [24] = Rieske KO mouse fibroblast survival, CellTiter-Glo 72 h
# [25] = measured here: relative caspase fold change +Dox/-Dox
# [26] = measured here: total cells with miR-34 induction, stronger effect = lower value
# [27] = measured here: total cells without miR-34 induction
# Chain of NAD(+) hydrolase SARM1 (Homo sapiens) (Q6SZW1 whole entry, looked up): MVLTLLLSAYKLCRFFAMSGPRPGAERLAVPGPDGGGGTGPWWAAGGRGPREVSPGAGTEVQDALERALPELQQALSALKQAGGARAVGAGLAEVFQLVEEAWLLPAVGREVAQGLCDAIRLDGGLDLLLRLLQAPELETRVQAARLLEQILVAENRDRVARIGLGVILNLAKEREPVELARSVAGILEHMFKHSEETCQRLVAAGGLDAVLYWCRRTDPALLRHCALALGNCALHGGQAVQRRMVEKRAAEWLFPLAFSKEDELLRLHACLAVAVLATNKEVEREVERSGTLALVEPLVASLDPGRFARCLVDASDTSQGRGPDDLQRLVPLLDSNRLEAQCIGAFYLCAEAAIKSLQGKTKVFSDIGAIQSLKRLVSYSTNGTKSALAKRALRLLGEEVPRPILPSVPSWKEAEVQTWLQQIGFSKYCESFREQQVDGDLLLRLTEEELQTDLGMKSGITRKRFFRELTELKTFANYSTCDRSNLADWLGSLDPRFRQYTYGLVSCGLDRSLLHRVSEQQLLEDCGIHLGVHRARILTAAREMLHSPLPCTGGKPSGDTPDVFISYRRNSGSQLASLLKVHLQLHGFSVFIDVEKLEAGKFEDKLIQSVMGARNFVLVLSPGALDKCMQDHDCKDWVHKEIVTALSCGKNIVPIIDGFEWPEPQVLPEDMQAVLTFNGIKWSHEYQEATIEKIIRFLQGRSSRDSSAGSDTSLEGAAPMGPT
# Chain of 6-phosphogluconate dehydrogenase, decarboxylating (Homo sapiens) (P52209 whole entry, looked up): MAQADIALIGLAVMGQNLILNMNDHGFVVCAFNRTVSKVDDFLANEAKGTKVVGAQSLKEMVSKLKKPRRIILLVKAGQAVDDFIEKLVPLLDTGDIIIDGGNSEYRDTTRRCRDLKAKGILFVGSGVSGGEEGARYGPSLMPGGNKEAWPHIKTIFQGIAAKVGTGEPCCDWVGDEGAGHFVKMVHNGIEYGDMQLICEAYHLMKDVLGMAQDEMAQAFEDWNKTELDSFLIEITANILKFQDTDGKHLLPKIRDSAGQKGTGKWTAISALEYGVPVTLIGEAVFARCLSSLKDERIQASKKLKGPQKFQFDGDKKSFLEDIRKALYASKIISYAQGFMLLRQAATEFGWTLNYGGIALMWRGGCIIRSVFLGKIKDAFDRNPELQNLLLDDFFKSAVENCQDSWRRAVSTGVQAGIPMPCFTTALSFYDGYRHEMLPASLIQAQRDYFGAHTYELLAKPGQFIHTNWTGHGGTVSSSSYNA
# Chain of Mitogen-activated protein kinase 7 (Homo sapiens) (Q13164 whole entry, looked up, the tested form may be a part): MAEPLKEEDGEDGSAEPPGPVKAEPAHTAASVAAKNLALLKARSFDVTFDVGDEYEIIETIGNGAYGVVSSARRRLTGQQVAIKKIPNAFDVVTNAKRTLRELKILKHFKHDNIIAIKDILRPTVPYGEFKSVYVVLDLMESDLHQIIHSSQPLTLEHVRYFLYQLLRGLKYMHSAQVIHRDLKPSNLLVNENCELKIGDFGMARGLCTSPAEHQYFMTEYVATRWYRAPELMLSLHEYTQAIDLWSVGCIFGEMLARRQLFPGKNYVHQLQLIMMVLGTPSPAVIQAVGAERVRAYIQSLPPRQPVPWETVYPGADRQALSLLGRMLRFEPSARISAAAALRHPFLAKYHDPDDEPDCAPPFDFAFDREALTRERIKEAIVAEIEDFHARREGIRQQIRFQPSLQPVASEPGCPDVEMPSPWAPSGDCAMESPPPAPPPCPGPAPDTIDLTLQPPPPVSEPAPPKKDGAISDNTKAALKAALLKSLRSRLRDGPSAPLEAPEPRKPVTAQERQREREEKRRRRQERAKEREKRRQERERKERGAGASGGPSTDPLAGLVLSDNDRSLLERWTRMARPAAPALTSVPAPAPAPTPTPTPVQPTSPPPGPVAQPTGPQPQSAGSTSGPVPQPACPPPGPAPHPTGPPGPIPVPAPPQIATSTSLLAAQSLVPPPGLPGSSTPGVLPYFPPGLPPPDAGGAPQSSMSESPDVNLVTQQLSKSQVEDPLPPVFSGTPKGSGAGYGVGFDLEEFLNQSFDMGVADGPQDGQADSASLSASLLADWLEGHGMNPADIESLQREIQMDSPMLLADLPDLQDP
smiles,measurement,setting,value
CN1C(=O)CCS(=O)(=O)C1c1ccc(Cl)cc1 (stereo not given),inhibition,[1],11.3%
same,score,[2],0.89
same,period change,[3],0.08 h (inactive)
same,fluorescence ratio (interference),[4],1 (inactive)
same,nuclear beta-catenin stimulation,[5]; at 10 µM,0.2% (inactive)
same,nuclear beta-catenin stimulation,"[5]; stimulation, at 2 µM",3.4%
same,insulin secretion stimulation,[6],0.4% (inactive)
same,viability decrease,[7],-22.1% (inactive)
same,tube area decrease,[8],3.9% (inactive)
same,GLP1 secretion stimulation,[9],3.4% (inactive)
same,inhibition of viability,[10],-1.4% (inactive)
same,viability decrease (inhibition),[11],2.8% (inactive)
same,viability decrease (inhibition),[12],-11.9% (inactive)
same,inhibition,[13],-16% (inactive)
same,red/green cell ratio (normalised),[14],1.12 (inactive)
same,normalised cell number,[14]; [21],0.96
same,normalised cell number,[14]; [22],1.07
same,activity remaining,[15],123% (inactive)
same,z-score,[16]; [23],-0.135 (inactive) and 0.131 (inactive)
same,z-score,[16]; [24],0.8 and -0.00931
same,remaining NAD,[17],10 nM (inactive)
same,z-score,[18],0.35 (inactive) and 0.81 (inactive)
Clc1ccc(CO/N=C(\Cn2ccnc2)c2ccc(Cl)cc2Cl)c(Cl)c1,nuclear beta-catenin stimulation,[5]; at 10 µM,27.8% (inactive)
same,nuclear beta-catenin stimulation,"[5]; stimulation, at 2 µM",3.3%
same,insulin secretion stimulation,[6],-0.7% (inactive)
same,viability decrease,[7],101% (active)
same,tube area decrease,[8],109% (active)
same,GLP1 secretion stimulation,[9],25.7% (active)
same,inhibition of viability,[10],101% (active)
same,viability decrease (inhibition),[11],141% (active)
same,viability decrease (inhibition),[12],103% (active)
same,inhibition,[13],-14.7% (inactive)
same,red/green cell ratio (normalised),"[14]; counts scaled to control wells, 1 = unselective",1.02 (inactive)
same,normalised cell number,[14]; [21],1.03
same,normalised cell number,[14]; [22],1.05
same,activity remaining,[15],128% (inactive)
same,fold change,[19]; stronger effect = lower value,0.851 (inactive)
same,fold change,"[19]; stronger effect = lower value, cell number ratio, induced over uninduced",1.12 (inactive)
same,fold change,[19]; [25],1.03 and 1.16
same,cell count,[19]; [26],7740 and 6080
same,cell count,[19]; [27],6900 and 7140
same,z-score,[16]; [23],-0.195 (inactive) and 0.269 (inactive)
same,z-score,[16]; [24],0.707 and 1.28
same,remaining NAD,[17],10 nM (inactive)
same,luciferase signal,[20],52 AU (inactive)
same,z-score,[18],-2.53 (inactive)
C[C@@H]1C[C@@H]([C@H](O)CC2CC(=O)NC(=O)C2)C(=O)[C@@H](C)C1,inhibition,[1],22.7%
same,score,[2],0.04
same,nuclear beta-catenin stimulation,[5]; at 10 µM,28.9% (inactive)
same,nuclear beta-catenin stimulation,"[5]; stimulation, at 2 µM",25.8%
same,insulin secretion stimulation,[6],-1% (inactive)
same,viability decrease,[7],88.7% (active)
same,tube area decrease,[8],103% (active)
same,GLP1 secretion stimulation,[9],-4.7% (inactive)
same,inhibition of viability,[10],78.7% (active)
same,viability decrease (inhibition),[11],68.4% (active)
same,viability decrease (inhibition),[12],67.6% (active)
same,inhibition,[13],-13.3% (inactive)
same,red/green cell ratio (normalised),[14],0.97 (inactive)
same,normalised cell number,[14]; [21],0.98
same,normalised cell number,[14]; [22],0.96
same,activity remaining,[15],112% (inactive)
same,fold change,[19]; stronger effect = lower value,1.05 (inactive) and 0.852 (inactive)
same,fold change,[19]; [25],1.03 and 1.84
same,cell count,[19]; [26],2100 and 2650
same,cell count,[19]; [27],1990 and 3110
same,z-score,[16]; [23],-0.121
same,z-score,[16]; [24],4.57
same,remaining NAD,[17],10 nM (inactive)
same,luciferase signal,[20],20 AU (inactive)
